Test in all cases: PBM; 200 nM protein, PBS
Details in all cases: dsDNA, one strand shown

Assay [1] concerns the target T1, PAX4 (Homo sapiens, UniProt O43316 9-242, R200K).
T1 sequence: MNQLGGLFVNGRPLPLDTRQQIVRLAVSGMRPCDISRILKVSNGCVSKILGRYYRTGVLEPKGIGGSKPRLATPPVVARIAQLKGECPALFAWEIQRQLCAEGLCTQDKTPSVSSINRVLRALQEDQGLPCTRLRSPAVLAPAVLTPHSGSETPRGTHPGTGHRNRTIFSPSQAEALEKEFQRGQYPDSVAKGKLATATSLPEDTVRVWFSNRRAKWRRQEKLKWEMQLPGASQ

Assay [2] deals with T2, PAX4 (Homo sapiens, UniProt O43316 9-242).
T2 sequence: T1 sequence with K192R

Assay [3] addresses HOXA2 (Homo sapiens, UniProt O43364 129-215, R185T).
Assay [4] has as its target ALX3 (Homo sapiens, UniProt O95076 139-225, N203Q).
For assay [5], the target named is T3, NKX2-6 (Homo sapiens, UniProt A6NCS4 118-204).
T3 sequence: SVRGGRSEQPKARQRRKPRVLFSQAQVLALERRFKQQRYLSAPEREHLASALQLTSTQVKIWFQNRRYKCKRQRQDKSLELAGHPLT

For assay [6], the target named is T4, PAX4 (Homo sapiens, UniProt O43316 9-242, R200Q).
T4 sequence: T1 sequence with K192Q

The target of assay [7] is HOXA2 (Homo sapiens, UniProt O43364 129-215, R185K).
HOXA2 (Homo sapiens, UniProt O43364 129-215, R185K), sequence (O43364 129-215 R185K): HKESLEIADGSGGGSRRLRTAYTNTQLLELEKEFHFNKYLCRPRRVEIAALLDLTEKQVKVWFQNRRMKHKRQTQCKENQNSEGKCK
Assay [8] concerns the target T5, PAX4 (Homo sapiens, UniProt O43316 9-242, F177V).
T5 sequence: T1 sequence with F169V, K192R

The target in assay [9] is ALX3 (Homo sapiens, UniProt O95076 139-225).
ALX3 (Homo sapiens, UniProt O95076 139-225), sequence (O95076 139-225): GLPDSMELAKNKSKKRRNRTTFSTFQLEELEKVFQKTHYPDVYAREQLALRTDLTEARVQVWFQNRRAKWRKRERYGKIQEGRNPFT
The target in assay [10] is T6, PAX4 (Homo sapiens, UniProt O43316 9-242, F177Y).
T6 sequence: T1 sequence with F169Y, K192R

For assay [11], the target named is ALX3 (Homo sapiens, UniProt O95076 139-225, L168Q).
ALX3 (Homo sapiens, UniProt O95076 139-225, L168Q), sequence (O95076 139-225 L168Q): as the sequence (O95076 139-225) above, with L30Q counted along it
Assay [12] addresses T7, NKX2-6 (Homo sapiens, UniProt A6NCS4 118-204, F151L).
T7 sequence: T3 sequence with F34L

Assay [13] addresses ALX3 (Homo sapiens, UniProt O95076 139-225, L168V).
Assay [14] concerns the target T8, PAX4 (Homo sapiens, UniProt O43316 9-242, R227W).
T8 sequence: T1 sequence with K192R, R219W

The target in assay [15] is HOXA2 (Homo sapiens, UniProt O43364 129-215, Y150S).
HOXA2 (Homo sapiens, UniProt O43364 129-215, Y150S), sequence (O43364 129-215 Y150S): as the sequence (O43364 129-215 R185K) above, with Y22S, K57R counted along it
In assay [16] the target is ALX3 (Homo sapiens, UniProt O95076 139-225, N203S).
ALX3 (Homo sapiens, UniProt O95076 139-225, N203S), sequence (O95076 139-225 N203S): as the sequence (O95076 139-225) above, with N65S counted along it
The target in assay [17] is HOXA2 (Homo sapiens, UniProt O43364 129-215).
HOXA2 (Homo sapiens, UniProt O43364 129-215), sequence (O43364 129-215): as the sequence (O43364 129-215 R185K) above, with K57R counted along it
The target in assay [18] is HOXD13 (Homo sapiens, UniProt P35453 263-343, T313R).
HOXD13 (Homo sapiens, UniProt P35453 263-343, T313R), sequence (P35453 263-343 T313R): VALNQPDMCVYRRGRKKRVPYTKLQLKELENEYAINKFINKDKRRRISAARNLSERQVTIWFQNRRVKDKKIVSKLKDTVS
Assay [19] deals with HOXD13 (Homo sapiens, UniProt P35453 263-343).
HOXD13 (Homo sapiens, UniProt P35453 263-343), sequence (P35453 263-343): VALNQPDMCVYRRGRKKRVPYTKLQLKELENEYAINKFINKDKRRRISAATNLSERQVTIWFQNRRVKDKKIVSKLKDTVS
In assay [20] the target is HOXD13 (Homo sapiens, UniProt P35453 263-343, T313A).
HOXD13 (Homo sapiens, UniProt P35453 263-343, T313A), sequence (P35453 263-343 T313A): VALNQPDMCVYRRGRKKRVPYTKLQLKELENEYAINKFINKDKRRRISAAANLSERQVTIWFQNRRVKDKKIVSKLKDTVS
Assay [21] deals with HOXB9 (Homo sapiens, UniProt P17482 171-250).
HOXB9 (Homo sapiens, UniProt P17482 171-250), sequence (P17482 171-250): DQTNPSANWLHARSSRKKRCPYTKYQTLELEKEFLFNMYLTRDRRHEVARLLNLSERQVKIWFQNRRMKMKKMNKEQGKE
Assay [22] deals with HOXB9 (Homo sapiens, UniProt P17482 171-250, R186Q).
HOXB9 (Homo sapiens, UniProt P17482 171-250, R186Q), sequence (P17482 171-250 R186Q): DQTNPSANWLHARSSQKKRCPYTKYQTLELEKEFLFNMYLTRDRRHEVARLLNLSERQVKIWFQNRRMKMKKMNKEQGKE

In PMC11006913 one finds binding signal data, which are given here for 5 sequences.

Where a chain is given by its changes, count along the chain named.

ALX3 (Homo sapiens, UniProt O95076 139-225, L168V), sequence (O95076 139-225 L168V): as the sequence (O95076 139-225) above, with L30V counted along it
HOXA2 (Homo sapiens, UniProt O43364 129-215, R185T), sequence (O43364 129-215 R185T): as the sequence (O43364 129-215 R185K) above, with K57T counted along it
ALX3 (Homo sapiens, UniProt O95076 139-225, N203Q), sequence (O95076 139-225 N203Q): as the sequence (O95076 139-225) above, with N65Q counted along it

CGGTACCG: the binding signal with PAX4 [1] was 9.38 upbm affinity estimate (log intensity, higher = more binding, comparable within an allelic series); with PAX4 [2], 9.43 upbm affinity estimate (log intensity, higher = more binding, comparable within an allelic series); with HOXA2 [3], 7.62 upbm affinity estimate (log intensity, higher = more binding, comparable within an allelic series); with ALX3 [4], 7.72 upbm affinity estimate (log intensity, higher = more binding, comparable within an allelic series); in the assay with NKX2-6 [5] it was 9.13 upbm affinity estimate (log intensity, higher = more binding, comparable within an allelic series); with PAX4 [6], 9.37 upbm affinity estimate (log intensity, higher = more binding, comparable within an allelic series). Besides, the binding signal was 10.4 upbm affinity estimate (log intensity, higher = more binding, comparable within an allelic series) in the assay with HOXA2 [7]; 9.37 upbm affinity estimate (log intensity, higher = more binding, comparable within an allelic series) with PAX4 [8]; 7.9 upbm affinity estimate (log intensity, higher = more binding, comparable within an allelic series) in the assay with ALX3 [9]; 9.28 upbm affinity estimate (log intensity, higher = more binding, comparable within an allelic series) in the assay with PAX4 [10]; 7.73 upbm affinity estimate (log intensity, higher = more binding, comparable within an allelic series) in the assay with ALX3 [11]; 9.24 upbm affinity estimate (log intensity, higher = more binding, comparable within an allelic series) in the assay with NKX2-6 [12]. For the same sequence, the binding signal in the assay with ALX3 [13] is 7.69 upbm affinity estimate (log intensity, higher = more binding, comparable within an allelic series); with PAX4 [14], 9.32 upbm affinity estimate (log intensity, higher = more binding, comparable within an allelic series); with HOXA2 [15], 10.4 upbm affinity estimate (log intensity, higher = more binding, comparable within an allelic series); with ALX3 [16], 7.78 upbm affinity estimate (log intensity, higher = more binding, comparable within an allelic series); with HOXA2 [17], 7.54 upbm affinity estimate (log intensity, higher = more binding, comparable within an allelic series).
As to GGCTTCCA, the binding signal with PAX4 [1] was 9.19 upbm affinity estimate (log intensity, higher = more binding, comparable within an allelic series); in the assay with PAX4 [2] it was 9.03 upbm affinity estimate (log intensity, higher = more binding, comparable within an allelic series); in the assay with HOXA2 [3] it was 7.05 upbm affinity estimate (log intensity, higher = more binding, comparable within an allelic series); with PAX4 [6], 9.42 upbm affinity estimate (log intensity, higher = more binding, comparable within an allelic series); in the assay with HOXA2 [7], 10.4 upbm affinity estimate (log intensity, higher = more binding, comparable within an allelic series); with PAX4 [8] it was 9.33 upbm affinity estimate (log intensity, higher = more binding, comparable within an allelic series). Further, the binding signal is 9.37 upbm affinity estimate (log intensity, higher = more binding, comparable within an allelic series) with PAX4 [10]; 9.41 upbm affinity estimate (log intensity, higher = more binding, comparable within an allelic series) with PAX4 [14]; 10.5 upbm affinity estimate (log intensity, higher = more binding, comparable within an allelic series) with HOXA2 [15]; 7.18 upbm affinity estimate (log intensity, higher = more binding, comparable within an allelic series) with HOXA2 [17].
As to AAAATCAG, the binding signal in the assay with PAX4 [1] is 10.5 upbm affinity estimate (log intensity, higher = more binding, comparable within an allelic series); with PAX4 [2] it was 10.7 upbm affinity estimate (log intensity, higher = more binding, comparable within an allelic series); in the assay with PAX4 [6] it was 10.6 upbm affinity estimate (log intensity, higher = more binding, comparable within an allelic series); with PAX4 [8], 10.1 upbm affinity estimate (log intensity, higher = more binding, comparable within an allelic series).
Take CGGCTTTC: the binding signal with PAX4 [1] is 9.21 upbm affinity estimate (log intensity, higher = more binding, comparable within an allelic series); in the assay with PAX4 [2] it was 9.26 upbm affinity estimate (log intensity, higher = more binding, comparable within an allelic series); with HOXD13 [18] it was 9.51 upbm affinity estimate (log intensity, higher = more binding, comparable within an allelic series); in the assay with PAX4 [6], 9.27 upbm affinity estimate (log intensity, higher = more binding, comparable within an allelic series); in the assay with HOXD13 [19], 9.48 upbm affinity estimate (log intensity, higher = more binding, comparable within an allelic series); with PAX4 [8], 9.3 upbm affinity estimate (log intensity, higher = more binding, comparable within an allelic series). Besides, the binding signal with PAX4 [10] is 9.24 upbm affinity estimate (log intensity, higher = more binding, comparable within an allelic series); with HOXD13 [20], 9.54 upbm affinity estimate (log intensity, higher = more binding, comparable within an allelic series); with PAX4 [14] it was 9.29 upbm affinity estimate (log intensity, higher = more binding, comparable within an allelic series).
For the sequence CCCTAATA, the binding signal was 11.3 upbm affinity estimate (log intensity, higher = more binding, comparable within an allelic series) with PAX4 [1]; 11.6 upbm affinity estimate (log intensity, higher = more binding, comparable within an allelic series) with PAX4 [2]; 10.3 upbm affinity estimate (log intensity, higher = more binding, comparable within an allelic series) in the assay with HOXB9 [21]; 8.25 upbm affinity estimate (log intensity, higher = more binding, comparable within an allelic series) with ALX3 [4]; 11.2 upbm affinity estimate (log intensity, higher = more binding, comparable within an allelic series) in the assay with PAX4 [6]; 10.2 upbm affinity estimate (log intensity, higher = more binding, comparable within an allelic series) with PAX4 [8]. Moreover, the binding signal is 10.9 upbm affinity estimate (log intensity, higher = more binding, comparable within an allelic series) with ALX3 [9]; 10.5 upbm affinity estimate (log intensity, higher = more binding, comparable within an allelic series) with PAX4 [10]; 8.97 upbm affinity estimate (log intensity, higher = more binding, comparable within an allelic series) with ALX3 [11]; 10.2 upbm affinity estimate (log intensity, higher = more binding, comparable within an allelic series) with HOXB9 [22]; 8.89 upbm affinity estimate (log intensity, higher = more binding, comparable within an allelic series) with ALX3 [13]; 10.6 upbm affinity estimate (log intensity, higher = more binding, comparable within an allelic series) in the assay with PAX4 [14]. Besides, the binding signal in the assay with ALX3 [16] is 8.32 upbm affinity estimate (log intensity, higher = more binding, comparable within an allelic series).
